Results as given in PubChem BioAssay.
Values joined by “and” are separate entries in the source; they are usually repeats but may differ in a detail not shown here. Equal entries are not always repeated. Records with an inconclusive call do not appear. For some of these results: Potency and affinity values are given separately. Active and inactive are the calls of the source. Unless noted, no rule for the calls is given here.

Assays:
[1] = target: ATP-dependent translocase ABCB1 (Homo sapiens) (UniProt P08183); experiment: MDR1 (ABCB1) efflux transporter inhibition, cell-based (AID 377; in the data active = fluorescence slope change above about 50%); conditions: MDR1-expressing cells, fluorescent substrate accumulation slope; stronger effect = higher value; concentration not given here
[2] = hESC survival regulators, cell-based (AID 493140); conditions: human embryonic stem cell survival screen; stronger effect = higher value;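 also: cells exposed to compounds for four days before counting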
[3] = liver-stage malaria parasite growth inhibition, primary screen, cell-based, HepG2, luciferase luminescence, HepG2 viability (AID 624349; in the data active = parasite load remaining mostly below about 12%, no sharp cut-off; inactive = mostly above about 10%;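 also: 100% = mean of DMSO negative control wells on the same plate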); conditions: P. berghei liver stage in HepG2, luciferase luminescence, concentration not given here; parasite load remaining: stronger effect = lower value; viability: measured here: HepG2 viability without parasites
[4] = differential killing of epithelial or mesenchymal cells, primary screen, imaging, PC-3E GFP, TEM4-18 mCherry, co-culture (AID 1345086;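 active = compounds killing one labelled cell type while sparing the other, by normalised counts and ratio limits, not self-fluorescent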;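 as to all read-outs here: cells exposed to compound for 72 h before imaging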;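 as to red/green cell ratio (normalised): normalised mesenchymal count divided by normalised epithelial count so high means epithelial killing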); conditions: imaging cell counts, at 1 µM; for red/green cell ratio (normalised): actives lie on both sides
[5] = circadian clock period modulators, cell-based, LOPAC library, luminescence reporter (AID 2774); conditions: circadian reporter cells, at 7 µM, actives lie on both sides;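 also: values are relative to mean of DMSO wells on each plate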
[6] = tested on: Hepatitis C virus NS3 helicase; experiment: HCV NS3 helicase inhibitors, primary screen, biochemical, fluorescence polarization, LOPAC1280 library (AID 687035; in the data active = inhibition above about 37%); conditions: Purified HCV NS3 helicase, Cy5-dT15 ssDNA binding fluorescence polarization; stronger effect = higher value; concentration not given here
[7] = Cy5 fluorescence quenching or enhancement artefacts, artefact control for HCV NS3 helicase inhibitor project, biochemical, LOPAC1280 (AID 687037); conditions: Cy5-DNA-NS3h complex fluorescence interference counterscreen
[8] = tested on: Aerobactin synthetase IucA (Klebsiella pneumoniae); experiment: IucA aerobactin synthetase inhibitors, biochemical, Tocris library, absorbance (AID 1345561); conditions: purified IucA enzyme assay, absorbance (OD) read-out; stronger effect = lower value; concentration not given here;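 also: 100% = enzyme without compound and 0% = no enzyme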
[9] = tested on: Aerobactin synthetase IucA (Klebsiella pneumoniae, hypervirulent); experiment: IucA enzyme inhibition, biochemical, LOPAC library, absorbance readout (AID 1346212); conditions: IucA enzyme assay, absorbance (OD) readout; stronger effect = lower value; concentration not given here;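 also: 100% = no compound wells and 0% = no enzyme wells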
[10] = sensitizers of A549 cells to miR-34 induction, primary screen, imaging, A549 dox-inducible miR-34, nuclei and caspase counts (AID 1347080;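 active = compounds whose cell count with miR-34 switched on is under 0.7 times the count with it off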); conditions: A549 miR-34 inducible, Hoechst nuclei count, 48 h
[11] = inhibitors of Cryptococcus chitosan production, flow cytometry, Cibacron Brilliant Red staining (AID 1347148); conditions: Cryptococcus neoformans chitosan, stronger effect = lower value; at 10 µM unless noted;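 also: compound exposure lasted three days at 37 degrees C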
[12] = phospholipid biosynthesis inhibitors in animal cells, primary screen, cell-based, LOPAC library, screen 4 (AID 1347384); conditions: phospholipid biosynthesis inhibition screen, at 10 µM
[13] = viability rescue of complex I mutant cybrids, primary screen, cell-based, galactose medium, ATP luminescence (AID 1645843;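 active = z-score of at least 1.8 in each of two replicates, scored against plate mean and spread of sample wells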;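 also: positive z means more ATP and so rescue of galactose-driven cybrid death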); conditions: complex I mutant cybrid cells, 72 h, stronger effect = higher value
[14] = survival rescue of mitochondrial mutant cells in low glucose, primary screen, MELAS cybrids, Rieske KO mouse fibroblasts, CellTiter-Glo (AID 1508586;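 active = mean z-score across replicates of 1.96 or higher in either the MELAS or the Rieske mutant cell line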;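 also: z relative to plate mean and SD of compound and empty wells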)
[15] = target: Mitogen-activated protein kinase 7 (Homo sapiens) (UniProt Q13164); experiment: ERK5 transactivation activators in reporter cells, primary screen, cell-based, HTS (AID 1508626;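 active = luciferase signal above three times the same-plate solvent-only control wells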;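 also: luciferase driven by Gal4-ERK5 fusion binding five Gal4 sites before minimal TATA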); conditions: HeLa Gal4-ERK5 transactivation, 18 h, at 5 µM, stronger effect = higher value
[16] = target: NAD(+) hydrolase SARM1 (Homo sapiens) (UniProt Q6SZW1); experiment: SARM1 TIR NADase inhibitors, cell lysate, NAD-Glo luminescence (AID 1508614;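 active = compound whose remaining NAD level is above about 45 nM, limit read from the data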;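 also: higher remaining NAD means stronger inhibition of SARM1 NADase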); conditions: SAM-TIR HEK293T lysate NADase, at 1 µM, stronger effect = higher value
[17] = suppressors of polyQ aggregation in yeast, 75Q-TubU reporter (AID 1593); conditions: Yeast 75Q polyglutamine aggregation reporter
[18] = rescue of polyQ-huntingtin neuronal dysfunction in worms, whole organism, C. elegans mechanosensory neurons, N-terminal huntingtin (AID 1599); conditions: touch response, stronger effect = higher value
[19] = inhibitors of mitochondrial cytochrome c release, biochemical, purified mitochondria (AID 1603); conditions: stronger effect = lower value;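 also: mouse liver mitochondria challenged with calcium chloride; signal normalized to the plate average as 100%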
[20] = inhibitors of polyQ protein aggregation (AID 1604); conditions: polyglutamine-induced protein aggregation inhibition assay; stronger effect = higher value; tested at 2.5 µM
[21] = enhancers of glutamate uptake in motor neurons, MN-1 cell line (AID 1612); conditions: MN-1 motor neuron cells, stronger effect = higher value;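 also: tested at 1 µM final; 0% = mean of DMSO vehicle wells on each plate; positive means more glutamate uptake than control and negative means less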
[22] = reducers of polyQ inclusions in PC12 cells, cell-based, NGF-treated PC12, GFPQ80 (AID 1614); conditions: PC12 NGF-treated GFP-polyQ80 inclusion reduction;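 also: lower means fewer inclusions and 0 means no inclusions at all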
[23] = suppressors of polyglutamine aggregation in yeast, 75Q-TubH (AID 1616); conditions: S. cerevisiae 75Q-TubH polyglutamine aggregation suppression; stronger effect = higher value
[24] = tested on: Aerobactin synthetase IucA (Klebsiella pneumoniae hvKP1); experiment: Biochemical IucA enzyme inhibition primary screen of the Spectrum library (AID 1346200); conditions: malachite green pyrophosphate, A620, at 8 µM, stronger effect = lower value;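 also: 100% = wells without compound and 0% = wells lacking enzyme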
[25] = measured here: epithelial PC-3E GFP cell survival
[26] = measured here: mesenchymal TEM4-18 mCherry cell survival
[27] = measured here: relative caspase fold change +Dox/-Dox
[28] = measured here: total cells with miR-34 induction, stronger effect = lower value
[29] = measured here: total cells without miR-34 induction
[30] = stronger effect = lower value, cell number ratio, induced over uninduced

Mitogen-activated protein kinase 7 (Homo sapiens), sequence (Q13164 whole entry, looked up, the tested form may be a part): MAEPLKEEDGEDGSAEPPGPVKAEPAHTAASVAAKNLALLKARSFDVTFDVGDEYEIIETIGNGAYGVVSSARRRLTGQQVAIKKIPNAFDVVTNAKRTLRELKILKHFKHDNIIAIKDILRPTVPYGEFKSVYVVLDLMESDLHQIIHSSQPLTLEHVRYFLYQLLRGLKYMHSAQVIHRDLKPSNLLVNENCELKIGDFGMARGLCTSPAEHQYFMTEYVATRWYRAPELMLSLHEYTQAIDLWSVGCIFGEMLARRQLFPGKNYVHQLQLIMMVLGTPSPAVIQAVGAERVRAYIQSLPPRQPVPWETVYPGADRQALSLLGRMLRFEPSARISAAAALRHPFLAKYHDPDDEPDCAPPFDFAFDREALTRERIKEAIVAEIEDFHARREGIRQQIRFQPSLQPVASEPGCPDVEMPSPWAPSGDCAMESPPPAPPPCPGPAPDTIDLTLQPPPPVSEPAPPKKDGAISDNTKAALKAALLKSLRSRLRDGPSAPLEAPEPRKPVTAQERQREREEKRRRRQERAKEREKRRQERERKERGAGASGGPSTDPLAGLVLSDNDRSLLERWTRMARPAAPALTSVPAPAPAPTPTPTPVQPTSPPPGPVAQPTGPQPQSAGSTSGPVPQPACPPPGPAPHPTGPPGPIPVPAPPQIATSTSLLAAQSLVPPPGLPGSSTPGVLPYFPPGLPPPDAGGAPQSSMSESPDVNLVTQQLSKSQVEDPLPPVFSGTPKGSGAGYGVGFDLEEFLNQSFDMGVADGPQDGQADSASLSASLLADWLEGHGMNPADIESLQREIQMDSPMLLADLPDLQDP
NAD(+) hydrolase SARM1 (Homo sapiens), sequence (Q6SZW1 whole entry, looked up): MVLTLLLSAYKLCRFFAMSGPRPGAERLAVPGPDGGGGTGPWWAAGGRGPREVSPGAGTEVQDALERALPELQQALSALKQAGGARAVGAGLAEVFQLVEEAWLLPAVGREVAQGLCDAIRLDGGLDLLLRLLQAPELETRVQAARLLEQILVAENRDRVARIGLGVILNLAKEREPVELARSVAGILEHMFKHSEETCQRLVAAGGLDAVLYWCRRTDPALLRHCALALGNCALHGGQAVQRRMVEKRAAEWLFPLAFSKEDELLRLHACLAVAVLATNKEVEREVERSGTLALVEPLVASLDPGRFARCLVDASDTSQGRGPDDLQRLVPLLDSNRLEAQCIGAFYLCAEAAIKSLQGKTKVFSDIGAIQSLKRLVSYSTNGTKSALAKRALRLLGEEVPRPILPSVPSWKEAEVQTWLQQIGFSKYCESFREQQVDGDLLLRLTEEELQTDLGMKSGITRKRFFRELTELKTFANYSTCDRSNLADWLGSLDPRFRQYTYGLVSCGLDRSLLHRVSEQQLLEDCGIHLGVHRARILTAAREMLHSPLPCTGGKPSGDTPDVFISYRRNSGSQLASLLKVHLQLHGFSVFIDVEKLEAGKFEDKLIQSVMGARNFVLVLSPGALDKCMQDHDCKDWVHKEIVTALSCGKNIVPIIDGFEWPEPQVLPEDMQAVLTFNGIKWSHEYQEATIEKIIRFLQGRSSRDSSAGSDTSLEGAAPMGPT
ATP-dependent translocase ABCB1 (Homo sapiens), sequence (P08183 whole entry, looked up): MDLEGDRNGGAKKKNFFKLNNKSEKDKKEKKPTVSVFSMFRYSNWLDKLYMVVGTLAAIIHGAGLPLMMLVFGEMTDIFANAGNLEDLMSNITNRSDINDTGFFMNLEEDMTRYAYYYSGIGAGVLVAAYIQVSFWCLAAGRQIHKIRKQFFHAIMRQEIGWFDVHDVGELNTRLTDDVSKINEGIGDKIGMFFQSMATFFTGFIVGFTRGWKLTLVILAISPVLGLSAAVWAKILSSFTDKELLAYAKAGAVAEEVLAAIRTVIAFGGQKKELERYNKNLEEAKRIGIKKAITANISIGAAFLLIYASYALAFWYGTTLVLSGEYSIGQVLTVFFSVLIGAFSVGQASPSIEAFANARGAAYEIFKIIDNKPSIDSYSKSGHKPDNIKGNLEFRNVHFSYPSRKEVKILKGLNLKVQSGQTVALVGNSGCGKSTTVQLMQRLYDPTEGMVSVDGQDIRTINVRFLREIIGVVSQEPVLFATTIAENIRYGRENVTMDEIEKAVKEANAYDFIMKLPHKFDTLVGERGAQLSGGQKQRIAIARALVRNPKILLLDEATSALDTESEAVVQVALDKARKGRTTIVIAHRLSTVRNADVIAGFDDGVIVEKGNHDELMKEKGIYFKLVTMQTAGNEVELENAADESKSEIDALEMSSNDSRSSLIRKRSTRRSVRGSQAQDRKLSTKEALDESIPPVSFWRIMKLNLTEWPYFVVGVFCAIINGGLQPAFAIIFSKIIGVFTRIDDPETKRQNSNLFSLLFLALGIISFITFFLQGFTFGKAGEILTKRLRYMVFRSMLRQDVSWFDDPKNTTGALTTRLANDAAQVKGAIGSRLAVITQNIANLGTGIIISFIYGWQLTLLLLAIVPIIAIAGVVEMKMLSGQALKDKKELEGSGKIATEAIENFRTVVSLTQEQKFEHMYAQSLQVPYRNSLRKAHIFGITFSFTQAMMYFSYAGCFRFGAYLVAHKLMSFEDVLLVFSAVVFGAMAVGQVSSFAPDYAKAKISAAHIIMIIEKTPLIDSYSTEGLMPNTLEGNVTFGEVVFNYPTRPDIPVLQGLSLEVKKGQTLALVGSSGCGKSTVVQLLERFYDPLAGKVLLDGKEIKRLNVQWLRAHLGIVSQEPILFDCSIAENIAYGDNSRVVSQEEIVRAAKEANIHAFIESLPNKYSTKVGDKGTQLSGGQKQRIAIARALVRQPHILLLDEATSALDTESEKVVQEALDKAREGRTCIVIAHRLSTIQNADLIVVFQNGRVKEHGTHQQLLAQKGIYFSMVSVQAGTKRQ

COc1cc2c(c(OC)c1OC)-c1ccc(O)c(=O)cc1C(N)CC2 (stereo unspecified)
fluorescence slope change [1]: 63.7% (active)
survival [2]: 6 (inactive)
parasite load remaining [3]: 59.8% (inactive)
viability [3]: 94.7%
red/green cell ratio (normalised) [4]: 0.78 (inactive)
normalised cell number [4, 25]: 1.21
normalised cell number [4, 26]: 0.95

c1ccc2c(c1)[I+]c1ccccc1-2
period change [5]: -1.22 h (inactive)
inhibition [6]: -5% (inactive)
fluorescence ratio (interference) [7]: 1 (inactive)
remaining activity [8]: 106% (inactive)
remaining activity [9]: 103% (inactive)
fold change ([10]; stronger effect = lower value): 1.1 (inactive) and 0.717 (inactive) and 0.928 (inactive)
fold change [10, 27]: 1.26 and 1.66 and 0.513
cell count [10, 28]: 1170 and 692 and 1240
cell count [10, 29]: 1070 and 966 and 1340
fold fluorescence [11]: 9.07 [at 179.1 µM] (inactive)
outcome [12]: active
z-score [13]: -1.03 (inactive) and -1.25 (inactive)

CCOC(=O)c1ncn2c1[C@@H]1CCCN1C(=O)c1cc(OC)ccc1-2
period change [5]: -0.11 h (inactive)
inhibition [6]: 0% (inactive)
fluorescence ratio (interference) [7]: 1 (inactive)
remaining activity [8]: 125% (inactive)
remaining activity [9]: 110% (inactive)
fold change ([10]; stronger effect = lower value): 1.04 (inactive) and 0.964 (inactive)
fold change [10, 27]: 0.593 and 0.443
cell count [10, 28]: 9220 and 8750
cell count [10, 29]: 8880 and 9080
outcome [12]: inactive
z-score [13]: 0.505 (inactive) and 0.115 (inactive)

NCc1cc(=O)[nH]o1
period change [5]: -0.1 h (inactive)
inhibition [6]: -3% (inactive)
fluorescence ratio (interference) [7]: 1 (inactive)
remaining activity [8]: 112% (inactive)
remaining activity [9]: 89% (inactive)
fold change ([10]; stronger effect = lower value): 0.974 (inactive)
fold change [10, 30]: 0.899 (inactive)
fold change [10, 27]: 1.71 and 1.62
cell count [10, 28]: 10400 and 8970
cell count [10, 29]: 10700 and 9980
outcome [12]: inactive
z-score [13]: 0.465 (inactive) and -0.045 (inactive)

S=C(NC1CCCCC1)N1CCC(c2cnc[nH]2)CC1
period change [5]: -1.93 h (inactive)
inhibition [6]: -3% (inactive)
fluorescence ratio (interference) [7]: 0.9 (inactive)
remaining activity [8]: 89.7% (inactive)
remaining activity [9]: 99.4% (inactive)
fold change ([10]; stronger effect = lower value): 0.921 (inactive)
fold change [10, 30]: 0.93 (inactive)
fold change [10, 27]: 1.06 and 0.678
cell count [10, 28]: 8920 and 7940
cell count [10, 29]: 9690 and 8540
outcome [12]: inactive
z-score ([14]; MELAS cybrid survival, CellTiter-Glo 48 h, stronger effect = higher value): 0.603 (inactive)
z-score ([14]; Rieske KO mouse fibroblast survival, CellTiter-Glo 72 h): 0.478
z-score [13]: -0.46 (inactive) and -0.595 (inactive)

COC(=O)[C@@H]1C[C@H](OC(C)=O)C(=O)[C@H]2[C@@]1(C)CC[C@H]1C(=O)O[C@H](c3ccoc3)C[C@]21C
red/green cell ratio (normalised) [4]: 1.04 (inactive)
normalised cell number [4, 25]: 0.84
normalised cell number [4, 26]: 0.87
luciferase signal [15]: 52 AU (inactive)

C[C@]12CC[C@H](OC3OC(O)C(O)C(O)C3O)C=C1CCC1C2CC[C@]2(C)[C@@H](c3ccc(=O)oc3)CC[C@]12O (stereo partly specified)
parasite load remaining [3]: -0.075% (inactive)
viability [3]: 22.8%
red/green cell ratio (normalised) ([4]; counts scaled to control wells, 1 = unselective): 0.18 (inactive)
normalised cell number [4, 25]: 0.18
normalised cell number [4, 26]: 0.03
fold change [10, 30]: 0.742 (inactive)
fold change [10, 27]: 0.885
cell count [10, 28]: 150
cell count [10, 29]: 202

COC(=O)C(c1ccccc1)C1CCCCN1 (stereo unspecified)
parasite load remaining [3]: 51.8% (inactive)
viability [3]: 106%
red/green cell ratio (normalised) [4]: 0.97 (inactive)
normalised cell number [4, 25]: 1.07
normalised cell number [4, 26]: 1.04
fold change ([10]; stronger effect = lower value): 0.909 (inactive)
fold change [10, 27]: 3.99
cell count [10, 28]: 12600
cell count [10, 29]: 13900
remaining NAD [16]: 10 nM (inactive)
luciferase signal [15]: 44 AU (inactive)

CC(=O)O[C@H]1C[C@H](O[C@H]2[C@@H](O)C[C@H](O[C@H]3[C@@H](O)C[C@H](O[C@H]4CC[C@@]5(C)C(CCC6C5C[C@@H](O)[C@]5(C)[C@@H](C7=CC(=O)OC7)CC[C@]65O)C4)O[C@@H]3C)O[C@@H]2C)O[C@H](C)[C@H]1O[C@@H]1O[C@H](CO)[C@@H](O)[C@H](O)[C@H]1O (stereo partly specified)
score [17]: 1.1
rescue above control [18]: 3.88
cytochrome c release ratio [19]: 0.86
inhibition of aggregation [20]: 100%
glutamate uptake change [21]: -5.55%
inclusion score [22]: 3
aggregation suppression score [23]: 1.31
parasite load remaining [3]: 31.4% (inactive) and 0.905% (inactive)
viability [3]: 50.8% and 15.3%
red/green cell ratio (normalised) [4]: 0.22 (inactive)
normalised cell number [4, 25]: 0.27
normalised cell number [4, 26]: 0.06
fold change ([10]; stronger effect = lower value): 0.6 (active)
fold change [10, 27]: 2.31
cell count [10, 28]: 258
cell count [10, 29]: 431

CCNC1(c2cccs2)CCCCC1=O (stereo unspecified)
survival [2]: 13.6 (inactive)
parasite load remaining [3]: 136% (inactive)
viability [3]: 77%
red/green cell ratio (normalised) [4]: 0.77 (inactive)
normalised cell number [4, 25]: 1.37
normalised cell number [4, 26]: 1.05
fold change ([10]; stronger effect = lower value): 0.914 (inactive)
fold change [10, 27]: 0.59
cell count [10, 28]: 8750
cell count [10, 29]: 9570
remaining NAD [16]: 10 nM (inactive)

CO[C@H]1[C@H](O)[C@@H](O[C@H]2CC[C@]3(C=O)C4CC[C@]5(C)[C@@H](C6=CC(=O)OC6)CC[C@]5(O)C4CC[C@@H]3C2)O[C@@H](C)[C@@H]1O (stereo partly specified)
score [17]: 1.12
rescue above control [18]: -6.49
cytochrome c release ratio [19]: 1.41
inhibition of aggregation [20]: 0%
glutamate uptake change [21]: 3.74%
inclusion score [22]: 0.5
aggregation suppression score [23]: 1.22
parasite load remaining [3]: 56.4% (inactive)
viability [3]: 41.4%
red/green cell ratio (normalised) [4]: 0.18 (inactive)
normalised cell number [4, 25]: 0.18
normalised cell number [4, 26]: 0.03

O1[As]2O[As]3O[As]1O[As](O2)O3
parasite load remaining [3]: 61.8% (inactive)
viability [3]: 103%
red/green cell ratio (normalised) [4]: 0.77 (inactive)
normalised cell number [4, 25]: 1.19
normalised cell number [4, 26]: 0.92
fold change ([10]; stronger effect = lower value): 0.844 (inactive)
fold change [10, 27]: 2.16
cell count [10, 28]: 11700
cell count [10, 29]: 13900

Cc1ccc(C[N+](C)(C)C)o1
remaining activity [8]: 126% (inactive)
activity remaining [24]: 106% (inactive)
fold change [10, 30]: 0.971 (inactive)
fold change [10, 27]: 0.883
cell count [10, 28]: 9440
cell count [10, 29]: 9720
luciferase signal [15]: 100 AU (inactive)
z-score [13]: 0.545 (inactive)

O=C(Cc1ccc(Cl)c(Cl)c1)N1CCCCC1CN1CCCC1 (stereo unspecified)
period change [5]: -0.135 h (inactive)
inhibition [6]: -2% (inactive)
fluorescence ratio (interference) [7]: 0.9 (inactive)
remaining activity [8]: 106% (inactive)
remaining activity [9]: 90.2% (inactive)
fold change ([10]; stronger effect = lower value): 1.01 (inactive) and 0.956 (inactive)
fold change [10, 27]: 1.27 and 0.734
cell count [10, 28]: 9780 and 8020
cell count [10, 29]: 9720 and 8380
outcome [12]: inactive
z-score [13]: 0.175 (inactive) and -0.475 (inactive)

O=C(O)CCCO
parasite load remaining [3]: 64.2% (inactive)
viability [3]: 92.7%
red/green cell ratio (normalised) [4]: 1 (inactive)
normalised cell number [4, 25]: 0.91
normalised cell number [4, 26]: 0.91
fold change ([10]; stronger effect = lower value): 0.926 (inactive)
fold change [10, 27]: 0.797
cell count [10, 28]: 11100
cell count [10, 29]: 11900
remaining NAD [16]: 10 nM (inactive)

C=CC[C@]1(O)CCC2C3CCC4=CC(=O)CCC4=C3C=C[C@@]21C (stereo partly specified)
parasite load remaining [3]: 26.4% (inactive)
viability [3]: 98.9%
red/green cell ratio (normalised) [4]: 0.86 (inactive)
normalised cell number [4, 25]: 0.92
normalised cell number [4, 26]: 0.79
fold change ([10]; stronger effect = lower value): 0.89 (inactive)
fold change [10, 27]: 1.39
cell count [10, 28]: 10300
cell count [10, 29]: 11500
